Source: PubChem BioAssay
In the library only some 10% were active in any assay of this set; here they are far more common.
PNC inhibitor: inhibitors of perinucleolar compartment assembly; PC3M PTB-GFP, PNC prevalence imaging, 16 h; active compounds read low; 140,000 tested, 3.1% active; activity change (PNC), negative = inhibition, % at 10 µM; AID 2417;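 active = readout at or below -70, meaning at least 70% loss of cells showing the perinucleolar compartment, a nuclear body marking cancer cells; inconclusive = readout between -30 and a set limit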;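 also: plate controls were DMSO wells for no effect and camptothecin positive control wells for full effect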
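PC3M cells stably expressing PTB-GFP, 750–1000 cells/well, treated 16 h at 37 °C with compound (23 nl of library stock), in duplicate. After paraformaldehyde fixation and Hoechst stain, imaged at 20x; PNC prevalence scored by image analysis.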
ALOX12 inhib: blocks human 12-lipoxygenase activity | 150,000 tested, 0.12% active | AID 1452 | Potency, µM (series often up to 57.1 µM), inactives show at the highest dose activity change, negative = inhibition, hits mostly inhibitors | P18054 | purified 12-hLO, xylenol orange hydroperoxide absorbance; also: potency is read from the fitted curve at half-maximal effect; nearly all actives have a fitted effect of over 55% in size
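Purified human 12hLO (150 nM), preincubated 15 min with compound, then 40 uM arachidonic acid for 30 min, room temperature, Hepes pH 7.0 with 0.01% Triton X-100. Hydroperoxide detected by ferrous iron/xylenol orange; 573/405 nm absorbance ratio gives reaction progress.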
HPGD block: HPGD (human) dehydrogenase inhibition; P15428; purified HPGD, NADH fluorescence kinetic, PGE2 substrate; Potency, µM, inactives show top-dose activity change, negative = inhibition, actives largely listed as inhibitors; 150,000 tested, 4.3% active; AID 894; active = well fitted inhibition curve with a large enough effect, not every such curve was filed as active; inconclusive = small, poorly fitted or top-dose-only effect, or another doubt; inactive = no such curve, though single readings can be large or run the other way; also: potency is read from the fitted curve at half-maximal effect
Target sequence (P15428 whole entry, looked up): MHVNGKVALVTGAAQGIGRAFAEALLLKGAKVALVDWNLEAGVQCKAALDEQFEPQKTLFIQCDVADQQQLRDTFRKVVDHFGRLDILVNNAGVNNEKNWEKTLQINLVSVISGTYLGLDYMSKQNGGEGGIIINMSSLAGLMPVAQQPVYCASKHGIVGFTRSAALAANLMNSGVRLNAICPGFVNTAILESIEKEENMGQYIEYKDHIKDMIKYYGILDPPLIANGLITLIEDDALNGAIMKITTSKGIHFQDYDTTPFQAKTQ
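20 nM HPGD preincubated 15 min at room temperature with compound in 50 mM Tris-HCl pH 8, 0.01% Tween 20. Started with 1 mM NAD+ and 30 uM prostaglandin E2; NADH fluorescence (360/450 nm) read 5 times over 30-s intervals, last minus first.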
GLA inh pH 4.5: blocks human alpha-galactosidase A at pH 4.5. AID 1467. purified enzyme, 4-MU-alpha-Gal fluorescence, pH 4.5. 230,000 tested, under 10 active. P06280. activity change, negative = inhibition, % at 105 µM;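 also: 0% = full activity with enzyme and -100% = basal without enzyme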
ALDH1A1 inh: inhibitors of human aldehyde dehydrogenase 1A1 | AID 1030 | 220,000 tested, 7.3% active | P00352 | Purified ALDH1A1, NADH fluorescence, propionaldehyde substrate | Potency, µM (series often up to 75.3 µM), inactives show at the highest dose activity, negative = inhibition, most hits filed as inhibitors; active = well fitted inhibition curve with a large enough effect, not every such curve was filed as active; inconclusive = small, poorly fitted or top-dose-only effect, or another doubt; inactive = no such curve, though single readings can be large or run the other way;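 also: potency is read from the fitted curve at half-maximal effect; plate controls were no enzyme wells and a reference inhibitor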
aGal spleen mod: inhibitors or activators of human alpha-galactosidase in spleen homogenate; human spleen homogenate, 4MU-alpha-Gal fluorescence, 40 min; Potency, µM (top dose mostly 80 µM), for the others: top-dose activity change, negative = inhibition, actives largely listed as inhibitors; 240,000 tested, 0.008% active; AID 2107;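 also: potency is read from the fitted curve at half-maximal effect; 0% = enzyme with vehicle and -100% = no enzyme basal signal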
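Inhibition or activation of alpha-galactosidase in human spleen homogenate is scored by 4-MU fluorescence after 40 min at 37C, pH 5.0, with 1 mM substrate. AC50s come from concentration-response fitted to the Hill equation.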
Active calls of the source: *; ? = inconclusive; / = no result shown; [ ] = dose if it differs, or a comment. Unless noted, calls follow the shape of the dose curve; as a rule, active = well fitted curve in the direction sought with a large enough effect; inconclusive = small, poorly fitted or top-dose-only effect, or another doubt; inactive = no such curve, though single readings can be large; an effect the other way counts as inactive or inconclusive. Unless noted, % is scaled to controls: 0 for no effect and ±100 for the full control effect.

SMILES	PNC inhibitor	ALOX12 inhib	HPGD block	GLA inh pH 4.5	ALDH1A1 inh	aGal spleen mod
Cc1ccc(Cn2c(SCC(C)C)nc3c2c(=O)[nH]c(=O)n3C)cc1	?	-1%	20µM*	-1	28µM*	8%
O=c1c(-c2cccc(Cl)c2)nc2cncnc2n1Cc1ccccc1	/	/	/	/	?	2%
Cc1ccc(N/N=C/c2c(O)cc(C)oc2=O)cc1	-26	?	-5%	-6	?	-13%
CCOC(=O)c1c(C)cccc1OCC(N)=O	-100*	-1%	-9%	3	-5%	-2%
CCOC(=O)c1c(NC(=O)C2=C(C)NC(=S)NC2c2ccc(F)cc2F)sc(C)c1C (stereo not given)	?	?	-21%	-2	11µM*	4%
CCOC(=O)N1CCC(N2Cc3cccc(C(=O)NCc4ccccc4OC)c3C2=O)CC1	-100*	-5%	-11%	-9	5%	2%
C=C(C)Cn1c(SCC(=O)N/N=C/c2c(O)ccc3ccccc23)nc2ccccc2c1=O	-121*	5%	-21%	-7	5%	-3%
O=C1NCCCC2c3cc(O)c4ccccc4c3OC12N1CCCCC1 (stereo not given)	?	-25%	-11%	0	?	-7%
CC(=O)NCCNc1cc(-c2ccccc2CN(C)C)ncn1	/	/	/	/	?	2%
O=C(Nc1ccccc1)c1nnsc1S(=O)c1ccc(Cl)cc1 (stereo not given)	-18	?	7.9µM*	-6	1.8µM*	2%
CN(C)c1ccc(C(CNC(=O)c2ccc(C#N)cc2)c2c[nH]c3ccccc23)cc1 (stereo not given)	34	-2%	-15%	-22	14µM*	-18%
O=c1[nH]c(CN2CCc3ccccc32)nc2scc(-c3cccs3)c12	?	-21%	-27%	-4	25µM*	3%
CCOP(=O)(c1ccccc1)C(O)c1ccc(Br)cc1 (stereo not given)	?	-2%	0%	-1	13%	-5%
O=C(c1ccc(Cn2c(=S)[nH]c3ccc(N4CCOCC4)cc3c2=O)cc1)N1CCC(N2CCCCC2)CC1	/	/	/	4	?	-2%
O=c1cc(N2CCOCC2)oc2c(-c3ccccc3)cccc12	/	1%	-21%	-18	-6%	11%
O=C(O)CCc1c(C(=O)O)[nH]c2cc(Cl)cc(Cl)c12	/	/	/	/	/	2%
Cc1ccccc1OC(=O)n1c(=S)oc2cc(Cl)ccc21	-15	7%	?	4	7.1µM*	4%
COCC(C)n1c(SCc2cc(=O)n3cc(C)ccc3n2)nc2ccccc2c1=O (stereo not given)	/	/	/	2	?	5%
CCOC(=O)N1CCCN(/[N+]([O-])=N/Oc2ccc([N+](=O)[O-])cc2[N+](=O)[O-])CC1	/	/	/	/	/	5%
Cc1ccc(C(=O)OCn2ncc(Cl)c(Cl)c2=O)cc1	?	-9%	28µM*	-18	1.4µM*	-2%
C1CNCCN1	/	-6%	-2%	-3	0%	4%
O=c1c(Br)c(Br)cnn1-c1ccccc1	/	/	/	2	7.1µM*	-4%
CC1CCC2C(=O)N(c3cccc(OS(=O)(=O)c4ccccc4)c3)C(=O)C2C1 (stereo not given)	31	0%	-13%	-14	13µM*	5%
CCN(CC)c1ccc(NC(=O)CN2CCN(c3nc(C)cc(C)n3)CC2)cc1	-5	0%	?	-7	7.9µM*	4%
C#CCN1C(=O)C(O)(CC(=O)c2ccc(OC)c(OC)c2)c2ccccc21 (stereo not given)	?	-7%	-15%	-2	0.35µM*	4%
O=C(c1ccc(Br)s1)N1CCN(C/C=C/c2ccccc2)CC1	-3	-13%	-24%	3	18µM*	1%
